# “And” between values parts separate entries of the source, which are not always exact repeats. Equal values may be shown once. Records with an inconclusive call do not appear. The source holds several records for some structures; these can differ, active in one and inactive in another. The source made the active and inactive calls. Rule for the calls, unless noted: active = hit-call score of the fitted dose curve at least 0.9, where 1 is the maximum; inactive = score below 0.9.
# What was measured:
# [1] = BSK_BT_Bcell_Proliferation: Viability Assessment in the BioMAP Diversity Plus: BT Assay for B cell Proliferation (AID 2284227); details: primary human B cells with PBMC
# In short: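 Using a human primary B cell–PBMC co-culture, the assay measures total protein by sulforhodamine B absorbance as a gauge of proliferation after 72 h. Analysis followed the positive fitting direction with DMSO as baseline.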
# [2] = read-out: Interleukin 6 (IL6), IL6 (gene 3569); test: BSK_BT_xIL6: BioMAP Diversity Plus: BT Assay for Interleukin 6 (IL6) Biomarker Activity (AID 2284228); details: primary human B cells with PBMC
# In short: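 Human B cell plus PBMC co-culture exposed to test chemical for 24 h; secreted IL-6 quantified by Luminex xMAP bead assay. Activity fitted in the positive direction against DMSO as negative control and baseline.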
# [3] = read-out: Interleukin 17A (IL17A), IL17A (gene 3605); test: BSK_BT_xIL17A: BioMAP Diversity Plus: BT Assay for Interleukin 17A (IL17A) Biomarker Activity (AID 2284229); details: primary human B cells with PBMC
# In short: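 B cells co-cultured with PBMC were exposed to test chemicals, and secreted IL-17A was quantified 24 h after dosing by Luminex xMAP bead immunoassay. Activity was fitted in the gain direction against DMSO as baseline.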
# [4] = read-out: Tumor necrosis factor (Homo sapiens) (UniProt P01375); test: BSK_BT_xTNFa: BioMAP Diversity Plus: BT Assay for Tumor necrosis factor alpha (TNF-alpha) Biomarker Activity (AID 2284230); details: primary human B cells with PBMC
# In short: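 Endpoint derived in the positive direction versus DMSO vehicle. Cells: B cells together with PBMC, exposed 24 h before TNF-alpha in the medium was read on the Luminex xMAP platform.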
# [5] = read-out: Vascular cell adhesion molecule 1 (VCAM1), VCAM1 (gene 7412); test: BSK_MyoF_VCAM1: BioMAP Diversity Plus: MyoF Assay for Vascular cell adhesion molecule 1 (VCAM1) Biomarker Activity (AID 2284231); details: primary human lung fibroblasts
# In short: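 Primary human lung fibroblasts were dosed with test chemical for 24 h, then cell-surface VCAM-1 was measured by ELISA. Activity was fitted in the positive direction against DMSO as negative control and baseline.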
# [6] = read-out: Collagen I, COL1A1 (gene 1277); test: BSK_MyoF_CollagenI: BioMAP Diversity Plus: MyoF Assay for Collagen I Biomarker Activity (AID 2284238); details: primary human lung fibroblasts
# In short: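 Human lung fibroblasts were exposed to test chemical for 24 h, then Collagen I was quantified by ELISA. Activity was fitted in the increasing direction against DMSO as the negative control and baseline.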
# [7] = read-out: Collagen III, COL3A1 (gene 1281); test: BSK_MyoF_CollagenIII: BioMAP Diversity Plus: MyoF Assay for Collagen III Biomarker Activity (AID 2284239); details: primary human lung fibroblasts
# In short: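 Human lung fibroblasts were dosed with chemicals and, 24 hours later, collagen III was measured by ELISA. Activity was fitted in the positive direction against the DMSO negative-control baseline.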
# [8] = read-out: Interleukin 17F (IL17F), IL17F (gene 112744); test: BSK_BT_xIL17F: BioMAP Diversity Plus: BT Assay for Interleukin 17F (IL17F) Biomarker Activity (AID 2284243); details: primary human B cells with PBMC
# In short: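 B cell/PBMC co-culture (human primary), 24 h compound exposure; sIL-17F by Luminex xMAP; gain-of-signal fit vs DMSO baseline.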
# [9] = read-out: Actin alpha 1 (ACTA1), ACTA1 (gene 58); test: BSK_MyoF_ACTA1: BioMAP Diversity Plus: MyoF Assay for Actin alpha 1 (ACTA1) Biomarker Activity (AID 2284244); details: primary human lung fibroblasts
# In short: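 alpha-SMA levels read by ELISA against DMSO baseline, 24 h post-dose, in primary human lung fibroblasts. Parallel cultures stained with 0.1% SRB after 10% TCA fixation (560 nm) to flag overt cytotoxicity.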
# [10] = read-out: Interleukin 2 (IL2), IL2 (gene 3558); test: BSK_BT_xIL2: BioMAP Diversity Plus: BT Assay for Interleukin 2 (IL2) Biomarker Activity (AID 2284245); details: primary human B cells with PBMC
# In short: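 Secreted IL-2 was read by Luminex xMAP from B cells co-cultured with PBMC (human primary) 24 h post-dosing; activity was analysed as gain of signal relative to DMSO vehicle.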
# [11] = read-out: Basic fibroblast growth factor (bFGF), FGF2 (gene 2247); test: BSK_MyoF_bFGF: BioMAP Diversity Plus: MyoF Assay for Basic fibroblast growth factor (bFGF) Biomarker Activity (AID 2284246); details: primary human lung fibroblasts
# In short: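 bFGF was measured by ELISA in primary human lung fibroblasts 24 h after chemical addition. Signal was analysed as positive-direction change relative to DMSO baseline.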
# [12] = read-out: Collagen IV, COL4A1 (gene 1282); test: BSK_MyoF_CollagenIV: BioMAP Diversity Plus: MyoF Assay for Collagen IV Biomarker Activity (AID 2284247); details: primary human lung fibroblasts
# In short: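 Collagen IV quantified by ELISA in human lung fibroblast cultures 24 h after chemical treatment, with DMSO as baseline. Parallel SRB staining (0.1% SRB after TCA fixation, 560 nm) flags overt cytotoxicity.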
# [13] = CCTE_Mundy_HCI_hNP1_Casp3_7: CCTE's Caspase-Glo 3/7 Assay in human neuroprogenitor cells for Apoptosis, Mundy Lab (AID 2284240)
# In short: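 Apoptosis is scored by activated caspase-3/7 luminescence in WA09-derived neural progenitor cells, measured 26.5 h after chemical dosing. Values represent gain of signal relative to DMSO vehicle.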
# [14] = CCTE_Mundy_HCI_hNP1_CellTiter: CCTE's Cell Titer-Glo 2 Assay in human neuroprogenitor cells for Viability, Mundy Lab (AID 2284241; active = hit-call score of the fitted dose curve at least 0.9, where 1 is the maximum)
# In short: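 Human neural progenitor cells (hNP1, WA09-derived) were plated on poly-L-ornithine/laminin and grown 40 to 44 hours at 37 °C, 5% CO2 before chemical addition. Twenty-four hours later, ATP was measured by CellTiter-Glo luminescence; loss of signal versus DMSO indicates reduced viability.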
# [15] = read-out: Monokine induced gamma interferon (MIG), CXCL9 (gene 4283); test: BSK_KF3CT_MIG: BioMAP Diversity Plus: KF3CT Assay for Monokine induced gamma interferon (MIG) Biomarker Activity (AID 2284248); details: primary human keratinocytes with fibroblasts
# In short: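 Human keratinocyte plus foreskin fibroblast primary co-culture dosed with test chemical for 24 h; MIG level measured by ELISA and fitted in the positive direction against DMSO as baseline.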
# Tumor necrosis factor (Homo sapiens), sequence (P01375 whole entry, looked up): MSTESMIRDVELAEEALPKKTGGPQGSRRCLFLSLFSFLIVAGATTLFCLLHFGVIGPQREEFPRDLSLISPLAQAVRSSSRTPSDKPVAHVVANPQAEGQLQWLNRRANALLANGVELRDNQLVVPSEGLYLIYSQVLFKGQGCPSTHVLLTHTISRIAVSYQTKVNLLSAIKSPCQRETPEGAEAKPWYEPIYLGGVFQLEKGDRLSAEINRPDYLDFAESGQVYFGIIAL
smiles,measurement,setting,value
CCC1(C)C(=O)N(Cl)C(=O)N1Cl (stereo not drawn),outcome,[1],inactive
same,outcome,[2],inactive
same,outcome,[3],inactive
same,outcome,[4],inactive
same,outcome,[5],inactive
same,outcome,[6],inactive
same,outcome,[7],inactive
same,outcome,[8],inactive
same,outcome,[9],inactive
same,outcome,[10],inactive
same,outcome,[11],inactive
same,outcome,[12],inactive
C=CC(=O)NC(C)(C)C,outcome,[1],inactive
same,outcome,[2],inactive
same,outcome,[3],inactive
same,outcome,[4],inactive
same,outcome,[5],inactive
same,outcome,[6],inactive
same,outcome,[7],inactive
same,outcome,[8],inactive
same,outcome,[10],inactive
same,outcome,[11],inactive
same,outcome,[12],inactive
CCCCCCOC(=O)CCCCC(=O)OCCCCCC,outcome,[1],inactive
same,outcome,[2],inactive
same,outcome,[3],inactive
same,outcome,[4],inactive
same,outcome,[5],inactive
same,outcome,[6],inactive
same,outcome,[7],inactive
same,outcome,[8],inactive
same,outcome,[9],inactive
same,outcome,[10],inactive
same,outcome,[11],inactive
same,outcome,[12],inactive
C=CCCCCCCCCC=O,outcome,[1],inactive
same,outcome,[2],inactive
same,outcome,[3],inactive
same,outcome,[4],inactive
same,outcome,[5],inactive
same,outcome,[6],inactive
same,outcome,[7],inactive
same,outcome,[8],inactive
same,outcome,[10],inactive
same,outcome,[11],inactive
same,outcome,[12],inactive
O=C(O)C(F)(F)C(F)(F)C(F)(F)C(F)(F)C(=O)O,outcome,[1],inactive
same,outcome,[2],inactive
same,outcome,[3],inactive
same,AC50,[4],2.64 µM (active)
same,outcome,[4],inactive
same,outcome,[5],inactive
same,outcome,[6],inactive
same,outcome,[7],inactive
same,outcome,[13],inactive
same,outcome,[14],inactive
same,outcome,[8],inactive
same,outcome,[10],inactive
same,outcome,[11],inactive
same,outcome,[12],inactive
same,outcome,[15],inactive
C[N+](C)(C)CCCNS(=O)(=O)C(F)(F)C(F)(F)C(F)(F)C(F)(F)C(F)(F)C(F)(F)C(F)(F)C(F)(F)F,outcome,[1],inactive
same,outcome,[2],inactive
same,AC50,[3],30 µM (active)
same,AC50,[4],30 µM (active) and 20.4 µM (active)
same,AC50,[5],44.5 µM (active) and 57 µM (active)
same,AC50,[6],48.6 µM (active) and 48.1 µM (active)
same,AC50,[7],48.8 µM (active) and 50.1 µM (active)
same,AC50,[8],22.5 µM (active) and 21.6 µM (active)
same,AC50,[10],32.6 µM (active) and 21.5 µM (active)
same,AC50,[11],46.9 µM (active) and 47.2 µM (active)
same,AC50,[12],48.9 µM (active)
same,outcome,[12],inactive
same,outcome,[15],inactive
C=CC(=O)OCCCCCCCC(C)C,outcome,[1],inactive
same,outcome,[2],inactive
same,outcome,[3],inactive
same,outcome,[4],inactive
same,outcome,[5],inactive
same,outcome,[6],inactive
same,outcome,[7],inactive
same,outcome,[8],inactive
same,outcome,[10],inactive
same,outcome,[11],inactive
same,outcome,[12],inactive
C=CC(=O)OCCCCCCOC(=O)C=C,AC50,[1],13.2 µM (active)
same,AC50,[2],7.22 µM (active)
same,AC50,[3],6.04 µM (active)
same,AC50,[4],13.1 µM (active)
same,AC50,[5],20 µM (active)
same,AC50,[6],34.4 µM (active)
same,AC50,[7],25.7 µM (active)
same,AC50,[8],9.47 µM (active)
same,AC50,[10],9.78 µM (active)
same,AC50,[11],34.7 µM (active)
same,AC50,[12],3.31 µM (active)
Oc1ccccc1Cc1ccccc1O,outcome,[15],inactive
O=C1CCCCCCCCCCCN1,outcome,[1],inactive
same,outcome,[2],inactive
same,outcome,[3],inactive
same,outcome,[4],inactive
same,outcome,[5],inactive
same,outcome,[6],inactive
same,outcome,[7],inactive
same,outcome,[8],inactive
same,outcome,[10],inactive
same,outcome,[11],inactive
same,outcome,[12],inactive
C=CC(=O)OCC(C)OCC(C)OCC(C)OC(=O)C=C (stereo not drawn),AC50,[1],11.5 µM (active)
same,AC50,[2],5.07 µM (active)
same,AC50,[3],7.92 µM (active)
same,AC50,[4],10.3 µM (active)
same,AC50,[5],30.1 µM (active)
same,AC50,[6],30.4 µM (active)
same,AC50,[7],30.9 µM (active)
same,AC50,[8],7.15 µM (active)
same,AC50,[10],9.17 µM (active)
same,AC50,[11],31.1 µM (active)
same,AC50,[12],23.5 µM (active)
CCCC(C)C(=O)OCC (stereo not drawn),outcome,[15],inactive
CC/C=C\CCOC(=O)c1ccccc1O,outcome,[1],inactive
same,outcome,[2],inactive
same,outcome,[3],inactive
same,outcome,[4],inactive
same,AC50,[5],34.2 µM (active)
same,AC50,[6],31.1 µM (active)
same,AC50,[7],36.1 µM (active)
same,AC50,[8],20 µM (active)
same,outcome,[10],inactive
same,AC50,[11],31.3 µM (active)
same,AC50,[12],33.2 µM (active)
Oc1ccc(/C=C/c2cc(O)cc(O)c2)cc1,AC50,[1],24.5 µM (active)
same,AC50,[2],35.4 µM (active)
same,AC50,[3],20 µM (active)
same,AC50,[4],25.7 µM (active)
same,outcome,[5],inactive
same,outcome,[6],inactive
same,outcome,[7],inactive
same,AC50,[8],23.9 µM (active)
same,outcome,[10],inactive
same,outcome,[11],inactive
same,outcome,[12],inactive
CC(C)C(=O)OCCc1ccccc1,outcome,[15],inactive

# Reference: PubChem BioAssay (EPA / NIEHS)
